Screening data as filed in PubChem.
ugtP null kill: kills S. aureus RN4220 lacking UgtP; S. aureus RN4220 ugtP deletion, OD600 growth, 16 h; growth inhibition, % (no concentration beside the values); actives 0.54% (n = 330,000); AID 1259309; in the data active means growth inhibition above about 68%
Sa RN4220 lethal: kills Staphylococcus aureus RN4220; S. aureus RN4220 growth, OD600, 16 h; inhibition, % (concentration not given with the values); actives 0.33% (n = 330,000); AID 1259311; in the data active means inhibition above about 85%
Mtb hypoxia rep: reduces hypoxia-regulated biosensor signal in M. tuberculosis; actives 0.1% (n = 300,000); M. tuberculosis hypoxia-regulated fluorescent reporter, fluorescence; fluorescence inhibition, % (test concentration not listed); AID 1159583; in the data active means fluorescence inhibition mostly above about 23%, no sharp cut-off; inactive means mostly below about 17%
Mtb betalactam: beta-lactam sensitization of Mtb H37Rv | actives 0.27% (n = 330,000) | inhibition, % at 25 µM | M. tuberculosis H37Rv growth with meropenem, percent inhibition; call rule not given here;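 further: growth measured after seven days incubation then overnight dye step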
Numbers stand for hits; - = inactive; . = not tested or not shown; ! = repeats disagree. In the library only some 0.61% were active in any assay of this set; here they are far more common.

SMILES	ugtP null kill	Sa RN4220 lethal	Mtb hypoxia rep	Mtb betalactam
CC(C)CC(=O)NC(=S)Nc1ccc(S(=O)(=O)N2CCN(C)CC2)cc1	86	-	-	-
Cc1nnc(SCC2=C(C(=O)O)N3C(=O)[C@@H](NC(=O)Cn4cnnn4)[C@H]3SC2)s1	100	97	.	-
CC1CN(C)C(C)CC1OC(=O)C(c1ccccc1)c1ccccc1 (configuration not stated)	86	-	-	-
N#Cc1ccc(NCC(=O)N2CCN(S(=O)(=O)c3ccccc3)CC2)cc1	-	-	43	-
C(=Nn1cnnc1)c1cn(Cc2ccccc2)c2ccccc12	-	-	-	.
O=C(O)c1ccccc1NS(=O)(=O)c1ccc(NN=Cc2ccc(F)cc2)c([N+](=O)[O-])c1	-	-	-	-
O=c1c2ccccc2nc(/C=C/c2ccc(O)cc2)n1-c1ccccc1O	91	95	-	-
CN(C)c1ccc(C=NNC(=O)c2ccc(NC(=O)c3ccccc3)cc2)cc1	-	-	-	.
CCc1nnc(NS(=O)(=O)c2ccc(NC(=S)NC(=O)c3ccc(F)cc3)cc2)s1	87	-	-	-
Clc1ccc(CON=C2CCCc3nonc32)cc1	-	-	-	.
COc1ccc(Br)cc1C=NNc1ccc(S(=O)(=O)Nc2ccccc2C(=O)O)cc1[N+](=O)[O-]	99	100	-	.
O=C(NN=Cc1c(O)ccc2ccccc12)C1CC1	90	-	-	.
CCOc1ccc(NS(=O)(=O)c2ccc(NC(=S)NC(=O)CC(C)C)cc2)cc1	87	-	.	-
Cc1ccc(C(C)C)c(OCc2nn(CC(=O)c3ccc(OC(F)F)cc3)c3[n+]2CCCCC3)c1	95	100	.	-
Cc1ccc(-n2c(C)cc(C(=O)NS(=O)(=O)c3ccc(C)cc3)c2C)cc1	98	-	-	-
N#CC1(Nc2ccccc2)C(=O)Nc2ccccc21 (configuration not stated)	-	-	56	-
CCOc1ccc(S(=O)(=O)NC(=O)c2ccccc2)cc1	-	-	-	-
O=C(O)c1ccc(/C=C/c2nc3ccccc3c(=O)n2-c2ccc(Br)cc2)cc1	-	-	-	-
CC(NC(=O)COC(=O)c1ccc(N2CCCC2=O)cc1)c1ccc(F)cc1 (configuration not stated)	-	-	33	-
Cc1ccc(NCC(=O)N2CCN(S(=O)(=O)c3ccccc3)CC2)cc1F	-	-	-	.
Cc1ccc(-c2cc3ccccc3nc2N2CCOCC2)cc1	91	-	-	-
O=C(Nc1ccc(S(=O)(=O)N2CCCC2)cc1)c1ccccc1	-	-	-	-
NC(=O)COC(=O)c1oc2ccccc2c1CSc1ccc(Cl)cc1	96	-	-	-
C=CCNC(=S)N1CCN(c2cc3c(cc2F)c(=O)c(C(=O)O)cn3CC)CC1	99	98	-	-
Cn1c(COc2ccccc2)nnc1SCC(=O)NC1CCCC1	-	-	-	-
SMILES	ugtP null kill	Sa RN4220 lethal	Mtb hypoxia rep	Mtb betalactam
COc1ccc(NC(=O)COC(=O)c2ccc(N3CCCC3=O)cc2)cc1	-	-	-	-
COC(=O)c1cn(CCOc2ccc(C)cc2)c2ccccc12	-	-	-	-
Cc1nnc(SCC2=C(C(=O)O)N3C(=O)C(NC(=O)Cn4nc(C(F)F)c(Cl)c4C)C3SC2)s1 (configuration not stated)	100	100	.	-
Oc1ccc(C=Nn2c(-c3ccco3)csc2=Nc2cccnc2)c(O)c1	-	-	-	.
O=C(O)CC1c2cc(C(F)(F)F)ccc2S(=O)(=O)N1C1CCN(Cc2ccccc2)CC1 (configuration not stated)	-	-	-	.
CN(C)CCn1nnnc1SCC1=C(C(=O)O)N2C(=O)[C@@H](NC(=O)Cc3csc(N)n3)[C@H]2SC1	.	.	.	-
COc1ccc2c(c1[N+](=O)[O-])CCCC2=NOC(=O)c1cccc2ccccc12	-	-	.	.
CC(C)CC(=O)NNC(=S)Nc1ccc(S(N)(=O)=O)cc1	-	-	-	-
CC(CC(=O)NC12CC3CC(CC(C3)C1)C2)=NNC(=O)c1cnccn1	-	-	-	.
Cc1ccc(C(=O)NCCN2C3=NCC(Cc4ccccc4)N3CC2Cc2ccc(O)cc2)cc1Br (configuration not stated)	-	-	-	.
COC(=O)C1=C(C)N(CCc2cc(OC)c(OC)c(OC)c2)C(=O)NC1c1ccccc1 (configuration not stated)	-	-	-	.
CCCC(=O)NC(=S)Nc1ccc(S(=O)(=O)Nc2ccc(OCC)cc2)cc1	88	-	-	-
Cc1cc(C)nc(NC(N)=NC(C)c2ccccc2)n1 (configuration not stated)	94	-	-	-
COc1cc(C=NNc2nc3ccccc3s2)cc([N+](=O)[O-])c1O	-	-	-	.
Cc1ccc(C(=O)NC(=S)Nc2ccc(N3CCN(C(=O)c4ccco4)CC3)cc2)cc1	91	-	-	-
COc1cccc(C(=O)OC2C(Cc3ccccc3)NS(=O)(=O)C3CC4C=C[C@]23O4)c1 (some centres not stated)	-	-	-	.
O=C(O)c1cccc(-n2c(/C=C/c3ccccc3)nc3ccccc3c2=O)c1	100	97	-	-
N#CC(=C1CCCN1)c1ccc2ccccc2n1	-	-	.	.
CN1CCN(c2ccc(NC(=S)NC(=O)c3cccc4ccccc34)cc2)CC1	95	-	-	-
COC(=O)C1=C(c2cccc(OC)c2OC)CC2CCC1N2C(=O)NC(C)C (configuration not stated)	-	-	-	.
CC(C)CC(=O)NC(=S)Nc1ccc(S(=O)(=O)NC(C)(C)C)cc1	87	-	-	-
CC1=C(C(=O)OCc2ccc([N+](=O)[O-])cc2)N2C(=O)C(NC(=O)Cc3ccccc3)C2SC1 (configuration not stated)	-	-	-	-
c1ccc(-c2cc3ccccc3nc2N2CCCC2)cc1	85	-	.	-
O=C(NN=Cc1c(O)ccc2ccccc12)c1cccc(C(F)(F)F)c1	100	-	-	.
CC(C)(C)C(=O)Nc1ccc2c(c1)OCCOCCOc1cc(NC(=O)C(C)(C)C)ccc1OCCOCCO2	-	-	36	-
SMILES	ugtP null kill	Sa RN4220 lethal	Mtb hypoxia rep	Mtb betalactam
O=C(N/N=C/c1c(O)ccc2ccccc12)c1cccc(C(F)(F)F)c1	.	.	.	-
COc1ccc(Br)cc1CNC(=O)Nc1cccs1	87	91	-	-
Cn1nc(C(=O)OCC(=O)NCc2ccc(Cl)cc2)c2ccccc2c1=O	-	-	31	-
COC(=O)[C@]1(Cc2ccccc2)NC(c2ccc(-c3cccc(Cl)c3)cc2)C2C(=O)N(C)C(=O)C21 (some centres not stated)	-	-	-	.
Cc1cc(C)nc(NC(N)=NCCc2ccccc2)n1	-	-	-	.
COc1ccc(C(=O)Cn2nc(CNc3ccc(Br)cc3)[n+]3c2CCCCC3)cc1	98	99	.	-
CCCCOc1ccc(C(=O)OC2CC(C)N(C)CC2C)cc1 (configuration not stated)	98	-	-	-
COc1cc(C=C2C(=O)NC(=O)N(c3ccccc3)C2=O)cc(OC)c1OC	-	-	-	.
